PubChem BioAssay
A number with no mark means an inactive call.

system: not listed separately; experiment: viability profiling in MM1S myeloma cells – cell-based, resazurin fluorescence, basal, 24 h, PK04 Diversity Set, profiling panel (AID 1174); conditions: higher = more signal, called active from +8 up or from −8 down;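 note: MM1S multiple myeloma cell line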
Note: test concentration not given here.

| SMILES | z-score |
| --- | --- |
| Cc1ccc(S[C@]2(C(=O)NC3CC3)CC(=O)N(C(C)C)[C@@H]2c2ccc(CO)cc2I)cc1 | -2.29 |
| COc1cc(CO)cc(I)c1O[C@H]1C=C(C(=O)NCCO)C[C@@H]2O[C@H]12 | -0.0563 |
| CC(=O)NCCCC[C@@H]1NC(=O)[C@H]2C[C@@H](C(=O)NCCCCCCNC(=O)CS)[C@@H](c3cccc(OCCO)c3)N2C1=O | -0.469 |
| C=CC[C@@]1(C(=O)OC)N=C(c2ccc(OCCCO)cc2)O[C@@H]1c1ccccc1N=[N+]=[N-] | -0.768 |
| CCC(CC)C(O)C1C=CC2C(=O)N(c3ccccc3)C(=O)C2N1Nc1ccccc1F (stereo not drawn) | -0.0479 |
| CN1C(=O)C2C(C1=O)C1C=C(CCCO)C2C(C2CC2)N1Cc1cccc(OC(F)(F)F)c1 (stereo not drawn) | -0.551 |
| C=C(CCCC)C(=O)CC[C@H](OC(=O)c1ccccc1-c1ccccc1C(=O)O)c1ccc(OCCO)cc1 | -0.429 |
| COC(=O)[C@@]1(Cc2ccc(F)cc2)[C@H]2c3cc(C(=O)N(C)C)n(C)c3C[C@H]2CN1C(=O)c1ccccc1 | -0.911 |
| O=C(NC1CC1)[C@@H]1c2ccccc2C(=O)N(Cc2cc(C(F)(F)F)cc(C(F)(F)F)c2)[C@H]1c1ccc(CO)cc1 | -0.498 |
| [N-]=[N+]=Nc1ccccc1[C@@H]1OC(c2ccc(OCCCO)cc2)=N[C@]1(CCS(=O)(=O)c1ccccc1)C(=O)NCC(O)CO (stereo partly drawn) | 0.321 |
| CCCNC(=O)[C@@]1(Sc2ccc(C)cc2)CC(=O)N(Cc2ccccc2Cl)[C@@H]1c1ccc(CO)cc1I | -3.58 |
| COC(=O)[C@@]1(Cc2ccc(OC)cc2)[C@H]2c3cc(C(=O)N4CCCC4)n(CCn4cc([N+](=O)[O-])nc4C)c3C[C@H]2CN1C(=O)c1ccccc1 | -1.72 |
| COCC(=C=CC[C@H](O)c1ccccc1OCCO)C[C@H](O)COCc1ccccc1 | 0.442 |
| C=CC1c2cc(O)c(OC)cc2CCN1C (stereo not drawn) | -0.728 |
| COc1ccc([Si](C)(C)[C@H]2[C@H](CC(=O)N3CCC[C@H]3CO)O[C@@]3(C(=O)N(Cc4ccc(N5CCCCC5=O)cc4)c4ccccc43)[C@@H]2C)cc1 | -0.563 |
| Cc1ccc(F)cc1S(=O)(=O)N[C@H]1CCN(Cc2ccc(OC(C)C)cc2)C1 | -1.1 |
| COC(=O)C(CC#Cc1ccc2c(c1)[C@]1(C(=O)N2)[C@H](c2ccccc2OCCO)N2[C@H](c3ccccc3)[C@H](c3ccccc3)OC(=O)[C@H]2[C@@H]1C(=O)N1CCc2cc(OC)c(OC)cc2C1)C(=O)OC | -1.07 |

target: Dihydroorotate dehydrogenase (quinone), mitochondrial (Plasmodium falciparum (isolate 3D7)) (UniProt Q08210); experiment: inhibition of P. falciparum DHODH – biochemical, C-terminal His tag, absorbance 600 nm, primary screen (AID 1175); conditions: PfDHODH enzyme, DCIP absorbance 600 nm; higher = more signal, called active from +8 up or from −8 down;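 note: recombinant parasite enzyme with a five histidine tag at its C terminus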
Sequence (Q08210 whole entry, looked up): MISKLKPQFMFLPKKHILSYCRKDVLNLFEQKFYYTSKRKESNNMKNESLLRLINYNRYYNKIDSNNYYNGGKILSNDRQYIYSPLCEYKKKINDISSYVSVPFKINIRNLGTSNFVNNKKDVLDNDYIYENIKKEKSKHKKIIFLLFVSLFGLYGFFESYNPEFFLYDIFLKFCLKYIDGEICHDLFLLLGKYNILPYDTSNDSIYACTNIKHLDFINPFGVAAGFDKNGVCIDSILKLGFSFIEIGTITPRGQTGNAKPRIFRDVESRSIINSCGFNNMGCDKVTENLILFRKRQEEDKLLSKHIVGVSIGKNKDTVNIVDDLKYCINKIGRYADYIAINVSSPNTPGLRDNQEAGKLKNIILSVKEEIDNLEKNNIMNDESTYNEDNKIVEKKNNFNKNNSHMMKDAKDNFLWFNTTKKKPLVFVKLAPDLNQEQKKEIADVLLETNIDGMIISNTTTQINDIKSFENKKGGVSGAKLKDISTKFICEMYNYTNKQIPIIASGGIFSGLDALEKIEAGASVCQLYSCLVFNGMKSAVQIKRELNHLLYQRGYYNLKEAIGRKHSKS

| SMILES | composite z-score |
| --- | --- |
| C=C(COC)/C(=C/C[C@H](OC(C)=O)c1ccccc1OCCO)c1cc(C(=O)OC)ccc1OC | -1.68 |
| C=C(CCCC)/C(=C/C[C@H](OC(=O)c1ccncc1)c1cccc(OCCO)c1)c1cnc2ccccc2c1 | -2.67 |
| C=C(COC)C(=O)CC[C@@H](OC(C)=O)c1ccccc1OCCO | -1.34 |
| COc1ccc(C(O)C2C=CC3C(=O)N(c4ccccc4)C(=O)C3N2Nc2ccc(C#N)cc2)cc1OCc1ccccc1 (stereo not drawn) | 0.94 |
| CCOC(=O)C1=CC[C@@H](c2ccc(OC)cc2)N(S(=O)(=O)c2ccc(C)cc2)[C@H]1c1ccc(C)cc1 | -0.329 |
| C=C(CCCC)/C(=C/C[C@H](OC(C)=O)c1cccc(OCCO)c1)c1cnc2ccccc2c1 | -3.15 |
| CC(=O)OCC1C2CC[C@H]3C(OCc4ccc(F)cc4C(F)(F)F)OC[C@]4(C)[C@H]3C2=C(CN4C(=O)OC(C)(C)C)[C@H](C)C1COC(C)=O (stereo partly drawn) | 0.182 |
| CC(C)(C)OC(=O)CC[C@]1(C(=O)NCC(O)CO)N=C(c2ccc(OCCCO)cc2)O[C@H]1c1ccccc1N=[N+]=[N-] (stereo partly drawn) | -0.955 |
| COC(=O)[C@@]1(Cc2ccc(F)cc2)[C@H]2c3cc(C(=O)N(C)C)n(CCc4ccc(O)c(O)c4)c3C[C@H]2CN1C(=O)c1ccccc1 | -0.137 |
| CC[C@@H]1C=C(C(=O)O)[C@H](c2ccc(OC)cc2)N1S(=O)(=O)c1ccc(C)cc1 | -1.09 |
| COC(=O)[C@@]1(Cc2ccccc2)N=C(c2ccc(OCCCO)cc2)O[C@H]1c1ccccc1CN=[N+]=[N-] | 0.468 |
| COc1ccc(C(=O)Nc2cccc(CN3C(=O)[C@@]4(O[C@@H](CC(=O)N5CCC[C@H]5CO)[C@H]([Si](C)(C)c5ccc(OC)cc5)[C@H]4C)c4ccccc43)c2)cc1 | -5.69 |
| CC(=O)c1ccc(C(O)C2C=CC3C(=O)N(c4ccccc4)C(=O)C3N2Nc2ccc(C(C)C)cc2)cc1 (stereo not drawn) | 0.774 |
| COc1ccccc1CN1C(=O)c2ccccc2[C@](Cc2ccccc2I)(C(=O)NCC(C)C)[C@@H]1c1ccc(CO)cc1 | 0.133 |
| C=CCNC(=O)[C@H]1[C@@H]2C(=O)O[C@@H](c3ccccc3)[C@@H](c3ccccc3)N2[C@@H](c2ccc(OCCO)cc2)[C@]12C(=O)Nc1ccc(C#CC3(O)CCCCCC3)cc12 | -0.0685 |
| [N-]=[N+]=Nc1ccccc1C[C@@]1(C(=O)NCC(O)CO)N=C(c2ccc(OCCCO)cc2)O[C@@H]1c1ccccc1 (stereo partly drawn) | 0.303 |
| CCOC(=O)c1cn(C[C@H](Cc2ccccc2)NC(=O)N[C@H](CO)CCc2oc(C(C)=O)c(C(=O)OC)c2C(=O)OC)nn1 | -3.55 |
| Cc1ccc(S[C@]2(C(=O)NCCCN(C)C)CC(=O)N(Cc3ccccc3C(F)(F)F)[C@@H]2c2ccc(CO)cc2I)cc1 | -0.168 |

| SMILES | composite z-score |
| --- | --- |
| COCCOC(=O)N1C(=O)[C@@]2(c3cc(C#CCNC(N)=O)ccc31)[C@H](C(=O)Nc1nc3ccccc3s1)[C@H]1C(=O)O[C@H](c3ccccc3)[C@H](c3ccccc3)N1[C@@H]2c1ccccc1OCCO | -0.845 |
| Cc1ccc(S[C@]2(C(=O)NC3CC3)CC(=O)N(C(C)C)[C@@H]2c2ccc(CO)cc2I)cc1 | -0.632 |
| COc1cc(CO)cc(I)c1O[C@H]1C=C(C(=O)NCCO)C[C@@H]2O[C@H]12 | -1.32 |
| CC(=O)NCCCC[C@@H]1NC(=O)[C@H]2C[C@@H](C(=O)NCCCCCCNC(=O)CS)[C@@H](c3cccc(OCCO)c3)N2C1=O | 0.929 |
| C=CC[C@@]1(C(=O)OC)N=C(c2ccc(OCCCO)cc2)O[C@@H]1c1ccccc1N=[N+]=[N-] | 1.09 |
| CCC(CC)C(O)C1C=CC2C(=O)N(c3ccccc3)C(=O)C2N1Nc1ccccc1F (stereo not drawn) | 1.57 |
| CN1C(=O)C2C(C1=O)C1C=C(CCCO)C2C(C2CC2)N1Cc1cccc(OC(F)(F)F)c1 (stereo not drawn) | -1.75 |
| C=C(CCCC)C(=O)CC[C@H](OC(=O)c1ccccc1-c1ccccc1C(=O)O)c1ccc(OCCO)cc1 | -1.03 |
| COC(=O)[C@@]1(Cc2ccc(F)cc2)[C@H]2c3cc(C(=O)N(C)C)n(C)c3C[C@H]2CN1C(=O)c1ccccc1 | 0.0197 |
| O=C(NC1CC1)[C@@H]1c2ccccc2C(=O)N(Cc2cc(C(F)(F)F)cc(C(F)(F)F)c2)[C@H]1c1ccc(CO)cc1 | -0.331 |
| [N-]=[N+]=Nc1ccccc1[C@@H]1OC(c2ccc(OCCCO)cc2)=N[C@]1(CCS(=O)(=O)c1ccccc1)C(=O)NCC(O)CO (stereo partly drawn) | 0.612 |
| CCCNC(=O)[C@@]1(Sc2ccc(C)cc2)CC(=O)N(Cc2ccccc2Cl)[C@@H]1c1ccc(CO)cc1I | -0.139 |
| COC(=O)[C@@]1(Cc2ccc(OC)cc2)[C@H]2c3cc(C(=O)N4CCCC4)n(CCn4cc([N+](=O)[O-])nc4C)c3C[C@H]2CN1C(=O)c1ccccc1 | -0.329 |
| COCC(=C=CC[C@H](O)c1ccccc1OCCO)C[C@H](O)COCc1ccccc1 | -2.21 |
| C=CC1c2cc(O)c(OC)cc2CCN1C (stereo not drawn) | -3.34 |
| COc1ccc([Si](C)(C)[C@H]2[C@H](CC(=O)N3CCC[C@H]3CO)O[C@@]3(C(=O)N(Cc4ccc(N5CCCCC5=O)cc4)c4ccccc43)[C@@H]2C)cc1 | -2.66 |
| Cc1ccc(F)cc1S(=O)(=O)N[C@H]1CCN(Cc2ccc(OC(C)C)cc2)C1 | -0.0588 |
| COC(=O)C(CC#Cc1ccc2c(c1)[C@]1(C(=O)N2)[C@H](c2ccccc2OCCO)N2[C@H](c3ccccc3)[C@H](c3ccccc3)OC(=O)[C@H]2[C@@H]1C(=O)N1CCc2cc(OC)c(OC)cc2C1)C(=O)OC | -0.653 |
